For 39 compounds, max activity results are on record in PubChem BioAssay AID743446 (Broad Institute, 2014).

Measured potencies and affinities stand elsewhere. A number with no mark means an inactive call. The rule behind the calls is not given here.

The assay is described as follows: viability loss in HEK293 cells – cell-based, plate reader, cherry-picked samples, cytotoxicity control, dose response (AID 743446). The conditions noted are these: hits give low values; at 26 µM unless noted.
As for `COc1ccc(S(=O)(=O)N(C)C[C@@H]2OCc3cnnn3CCCC(=O)N([C@@H](C)CO)C[C@H]2C)cc1`, the max activity was 0% [setting not given]. `CC(C)CCNC(=O)C(c1ccc(O)cc1)N(Cc1cccs1)C(=O)C1COc2ccccc2O1` (centres undefined): the max activity is -16.3%. Regarding `O=C1CC(c2ccc3c(c2)OCO3)Sc2nc3ccccc3n21` (centres undefined), the max activity was -8.84% [at 0.38 µM]. In the case of `Cc1ccc(-c2nc(-c3ccncc3)no2)cc1C`, the max activity was -14.8%. In the case of `O=C(Nc1cccc(-c2ccc(N3CCCCC3)nn2)c1)C(F)(F)F` it was -33.5% [at 3 µM]; in that of `Cc1cccn2c(CNCC3(c4ccccc4)CCCC3)c(C(=O)N3CCOCC3)nc12`, 13.8% [at 3 µM]. For `C[C@H](CO)N1C[C@H](C)[C@H](CN(C)C(=O)Nc2cccc3ccccc23)OCCCC[C@H](C)Oc2ccc(NC(=O)NC3CCCCC3)cc2C1=O`, the max activity is 68.9%. Regarding `N#C[C@@H]1[C@H](c2ccc(C#CC3CCCCC3)cc2)[C@@H](CO)N1S(=O)(=O)c1ccccc1`, the max activity is 39.8% [at 12 µM]. For the compound `C[C@H](CO)N1C[C@H](C)[C@H](CN(C)C(=O)Nc2ccc(C(F)(F)F)cc2)OCCCC[C@H](C)Oc2ccc(NC(=O)NC3CCCCC3)cc2C1=O`, the max activity was 66%. As for `Cc1cc(-c2ccccc2)n2ncc(-c3ccccc3)c2n1`, the max activity is 19.9% [at 0.8 µM]. Next, `O=C(Nc1ccc(Cl)cc1)Nc1ccccc1C(=O)O`: 16.5% [at 0.1 µM].

Turning to `Fc1ccc(-n2nnc(-c3cnc4ccccc4c3)n2)cc1`, the max activity was 26.8% [at 1.6 µM]. Turning to `c1ccc(-n2cnnc2SCc2cn3cccnc3n2)cc1`, the max activity is 82.5% [at 0.8 µM].

Regarding `C[C@@H]1CN([C@H](C)CO)C(=O)CCCn2nncc2CO[C@H]1CN(C)C(=O)Nc1cccc2ccccc12`, the max activity is 15.4%. `Cc1noc(C)c1S(=O)(=O)Nc1ccc2c(c1)C(=O)N([C@H](C)CO)C[C@H](C)[C@H](CN(C)C(=O)Nc1ccc(F)cc1)OCCCC[C@@H](C)O2`: the max activity was 16.1% [at 0.1 µM]. For `C[C@@H]1CN([C@H](C)CO)C(=O)c2c(c3ccccc3n2C)-c2ccccc2CO[C@@H]1CN(C)S(=O)(=O)c1ccc(C(F)(F)F)cc1`, the max activity is -8.56%. `COc1ccc(-n2cc(C(=O)c3ccccc3O)cn2)cc1`: the max activity was 69.9% [at 3 µM]. With `C[C@@H]1CN([C@@H](C)CO)C(=O)c2cccc(NC(=O)Nc3ccc(C(F)(F)F)cc3)c2O[C@H]1CN(C)C(=O)Nc1cccc2ccccc12`, the max activity is 14.8% [at 6 µM]. Next, `COc1ccc(Cl)cc1C(=O)Nc1nc2ccccc2[nH]1`: 69.4% [at 0.195 µM]. Take `O=c1[nH]c(CSc2ccccn2)nc2c1oc1ccccc12`: the max activity is -17.8%. With `C[C@H](CO)N1C[C@H](C)[C@H](CN(C)C(=O)Nc2ccccc2)OCCCC[C@H](C)Oc2ccc(NC(=O)Nc3ccc4c(c3)OCO4)cc2C1=O`, the max activity was 50.9% [at 0.195 µM]. With `COc1ccccc1CN(C)C[C@@H]1OCc2cnnn2CCCC(=O)N([C@H](C)CO)C[C@H]1C`, the max activity was 11% [at 0.38 µM].

Take `O=C(O)c1ccc(-c2noc(-c3ccccc3Cl)n2)cc1`: the max activity was -20.2% [at 6 µM]. Regarding `COc1ccc2nc(-c3ccccn3)ccc2c1`, the max activity is -37.6%. On to `CCOc1ccc(C(=O)Nc2cccc(C(=O)O)c2C)cc1Cl`, for which the max activity is 26.7%. As for `Cc1ccc(S(=O)(=O)N2CCCc3nc(-c4ccc(F)cc4)ccc32)cc1`, the max activity is 43.2% [at 12 µM].

Turning to `COc1ccc(-c2cc(C(=O)N3CCCC3)no2)cc1`, the max activity was 30.6% [at 0.195 µM].

As for `CC(C)(C)n1ncc2c(=O)n(CC(=O)OCc3ccccc3)cnc21`, the max activity is -10.3% [at 0.38 µM].

Take `CCOc1ccc(C(=O)Nc2nnc(SCC(=O)NCC3CCCO3)s2)cc1` (centres undefined): the max activity is 27.5% [at 3 µM].

On to `O=C(O)c1ccc(N/N=C/c2c[nH]c3ccccc23)cc1`, for which the max activity is 10.4% [at 3 µM]. In the case of `CCOC(=O)Nc1ccc(N2CCOCC2)c(S(=O)(=O)Nc2ccc(Cl)cc2)c1` it was -19.3%; in that of `Cc1noc(C)c1S(=O)(=O)Nc1cccc2c1O[C@H](CN(C)C(=O)Nc1ccc(F)cc1)[C@H](C)CN([C@H](C)CO)C2=O`, -6.26%; in that of `O=C(O)c1cccc(-c2nc3ccccc3[nH]2)c1`, -25.9% [at 0.38 µM]. Turning to `COc1ccc(-n2sc3ccc(F)cc3c2=O)cc1`, the max activity is -22.4% [at 0.05 µM]. `O=C(O)c1cccc(N/N=C/c2cccs2)c1`: the max activity was 58.2% [at 6 µM]. Next, `O=C(Nc1ccc(Cl)c(S(=O)(=O)N2CCOCC2)c1)c1ccc2c(c1)OCCO2`: -8.36% [at 3 µM]. As to `C[C@H]1CCCCO[C@H](CN(C)C(=O)Nc2cccc3ccccc23)[C@@H](C)CN([C@@H](C)CO)C(=O)c2cc(NS(=O)(=O)c3cn(C)cn3)ccc2O1`, the max activity is 21.9% [at 0.05 µM].

Consider `Cc1cnc(NC(=O)c2ccc(OCC3CCCO3)cc2)s1` (centres undefined), for which the max activity is 9% [at 6 µM]. In the case of `N#C[C@@H]1[C@H](c2ccc(C#Cc3ccccc3F)cc2)[C@@H](CO)N1C(=O)C1CCCC1`, the max activity is -15.6%.
